# The campaign covered roughly 420,000 compounds. About 64,000 (15%) were called active. Another 27% or so got no clear call; they are omitted. Calls come from the whole dose curve; as a rule, active = well fitted inhibition curve with a large enough effect; inconclusive = small, poorly fitted or top-dose-only effect; inactive = flat fitted curve, though single readings scatter. Only a sample is shown. A call without a number means that no potency is given here.
# Test: qHTS for Inhibitors of human tyrosyl-DNA phosphodiesterase 1 (TDP1): qHTS in cells in absence of CPT; note: nearly all actives have a fitted effect of over 55% in size
# Conditions: DT40 Tdp1-/- hTDP1 cells, no CPT, ATP luminescence, 48 h; activity change, negative = growth inhibition: at 46.2 µM (top of the series)
# Method in brief: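 Camptothecin absent (DMSO only). Human TDP1-complemented DT40 knockout cells, 400 cells/well, 37 °C for minimum 48 hr; ATP measured via CellTiter-Glo, 30 min dark incubation, luminescence.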
# Potency is the fitted concentration of half-maximal effect.
row,Compound,Potency
1,Cc1cc(-n2cnc(-c3cn(C)nc3C)n2)no1,inactive
2,COc1cc(CN2CCCC(C(=O)c3ccc(SC)cc3)C2)cc(Cl)c1O (stereo not drawn),14.6 µM (active)
3,Cn1ccnc1-c1nnn(-c2ccc(F)cc2)n1,inactive
4,Cc1noc(C)c1S(=O)(=O)Nc1ccc(C(=O)N2CCN(c3ccc(F)cc3)CC2)cc1,inactive
5,COc1ccc2sc(-c3ccc(S(C)(=O)=O)cc3)c(-c3ccc(C(N)=O)cc3)c2c1,inactive
6,Cc1c(NC(=O)COC(=O)/C=C/c2cccc(F)c2)c(=O)n(-c2ccccc2)n1C,inactive
7,CN1CC(=O)N=C1N,inactive
8,O=C(NCc1ccc(F)cc1)C1CCN(C(=O)Nc2ccc(F)cc2)CC1,inactive
9,Cn1c2c(c(=O)n(C)c1=O)[C@@H]1c3c(ccc4ccccc34)OC[C@@H]1CO2,inactive
10,O=C1CSC(c2cccc(F)c2)N1c1ccccc1F (stereo not drawn),inactive
11,COc1cccc(NC(=O)c2ccc(Cn3cc([N+](=O)[O-])cn3)o2)c1,inactive
12,CCCn1c(=O)c2[nH]c(C3CCCC3)nc2n(CCC)c1=O,inactive
13,Cc1ccc(S(=O)(=O)N2CCc3cc(C(=O)Nc4ccc(Cl)cc4C)ccc32)cc1,inactive
14,COc1ccc(N2CCN(C(=O)CNC(=O)c3ccc(Br)o3)CC2)cc1,inactive
15,COc1ccc(Nc2cc(=O)oc3ccccc23)cc1,4.11 µM (active)
16,COc1cc(NS(=O)(=O)c2ccc(N=Cc3c(C)[nH]n(-c4ccccc4)c3=O)cc2)nc(OC)n1,inactive
17,Cc1ccc(C)c(NC(=O)Cn2ccn(-c3ccc(F)cc3)c(=O)c2=O)c1,inactive
18,CC(=O)Oc1c2c(c3c(c1CC=C(C)C)O[C@@]14C(=CC5CC1C(C)(C)OC4(C/C=C(\C)C(=O)O)C5=O)C3=O)OC(C)(CCC=C(C)C)C=C2 (stereo partly drawn),1.3 µM (active)
19,CC(N)=NCc1cccc(CN)c1,inactive
20,COc1ccccc1NC(=O)c1cc(Cl)nc2ccccc12,inactive
21,Cc1ccc(S(=O)(=O)N2CCCCC2)cc1NC(=O)[C@@H]1CCCN1C(=O)c1cccs1,inactive
22,CCOc1ccc(OCCSc2nc3ccccc3n2CC(=O)O)cc1,inactive
23,CCN(CC(=O)Nc1c(F)cccc1F)C(=O)c1ccc(-c2ccc(C(C)=O)cc2)o1,inactive
24,Cc1cc(C)cc(OCC(=O)Nc2c(C(=O)c3ccccc3)oc3ccccc23)c1,inactive
25,O=C(Nc1cccc(S(=O)(=O)N2CCCC2)c1)c1cncc(Br)c1,13 µM (active)
26,C=CCNc1nc(Nc2ccc(Cl)cc2)nc(OC)n1,inactive

row,Compound,Potency
1,CS(=O)(=O)c1ccc(C(=O)NNC(=O)c2cccs2)cc1,inactive
2,COc1ccc(-n2nc(C(=O)NCC(=O)N3CCCCCC3)c3ccccc3c2=O)cc1Cl,23.1 µM (active)
3,NC(=O)CSc1nnc(-c2cccc(S(=O)(=O)N3CCOCC3)c2)o1,inactive
4,CCn1c(-c2ccncc2)n[nH]c1=S,inactive
5,CCCCN(CC)CCCNC(=O)c1nn(C)c2c1CS(=O)(=O)c1ccccc1-2,inactive
6,Cc1cccc(CCNS(=O)(=O)c2ccc3c(c2)NC(=O)CO3)c1,inactive
7,COc1ccc(C(=O)NNC(=O)c2cnccn2)cc1[N+](=O)[O-],inactive
8,CCN(CC)c1ccc(NC(=O)C2CCC(CNc3c(N4CCCC4)c(=O)c3=O)CC2)c(C)c1 (stereo not drawn),14.6 µM (active)
9,Cc1nnc(SCc2cccc(Cl)c2)n(N)c1=O,inactive
10,CCOC(=O)C1CCCN(C(=O)C2CCN(c3nnc(-n4cccc4)s3)CC2)C1 (stereo not drawn),inactive
11,CCOc1ccc(C(=O)COC(=O)c2ccc(-n3cnnn3)cc2)cc1,inactive
12,Cc1ccc(-n2c(C)cc(C(=O)CN3C(=O)C(=O)N(C4CCCC4)C3=O)c2C)cc1,25.9 µM (active)
13,CCCCn1c(N)c(N(CCOC)C(=O)CSCC(=O)Nc2cccc(C)c2)c(=O)[nH]c1=O,inactive
14,CN1CCCN(C(=O)C2CCCCC2)CC1,inactive
15,COc1ccc(NC(=S)NCCNC(C)=O)cc1,inactive
16,Cc1ccc2c(c1)NCC(C(=O)NC1CCC(C)CC1)O2 (stereo not drawn),inactive
17,CCCC[C@H]1COCCS(=O)(=O)N1Cc1cccc(Cl)c1,inactive
18,Cn1c(SCc2ccc(F)cc2)nnc1-c1ccncc1,inactive
19,CC(=O)Nc1c2c(nn1-c1cccc(C)c1)CSC2,inactive
20,O=C(COC(=O)c1ccccc1Br)Nc1nnc(-c2ccccc2)o1,inactive
21,COC(=O)C1=CN(c2c(C)cc(C)cc2C)C(N)=C(C#N)C1c1cccc(F)c1 (stereo not drawn),14.6 µM (active)
22,CC(C)C(=O)Nc1ccc2c3c(cccc13)CC2,inactive
23,COC(=O)[C@]12CCCCC=C1N(CCC1=CCCCC1)C(=O)[C@H](CC(=O)NCC1CCCCC1)C2,23.1 µM (active)
24,CNc1ccc([N+](=O)[O-])cc1C(=O)O,inactive
25,COC(=O)[C@@H]1C[C@H]2CC[C@H](O)C[C@H]2N1Cc1ccc(N2CCN(C)CC2)cc1,inactive
26,O=C(CN(C(=O)c1csnn1)c1cccc(Cl)c1)NC1CCCC1,inactive

row,Compound,Potency
1,FC(F)(F)c1ccnc(Oc2ccc(C3=NCCS3)cc2)c1,inactive
2,O=C(Nc1ccc2ccccc2c1)/C(=C\c1ccc2c(c1)OCO2)NC(=O)c1ccco1,inactive
3,COc1cccc(NC(=O)C2CCCN2C(=O)OCc2ccccc2)c1 (stereo not drawn),inactive
4,COc1cccc(-c2coc3cc4oc(=O)c(CC(=O)O)c(C)c4cc23)c1,inactive
5,Cc1nnsc1C(=O)NCc1c(F)cccc1Cl,inactive
6,Cc1ccc2cccc(NC(=O)C(C)Oc3ccc(C)c(C)c3)c2n1 (stereo not drawn),inactive
7,CCc1c(SCCC(=O)O)nc2ccccc2c1C,inactive
8,CC(=O)Nc1ccc(-c2ccnc3c2CC(C(=O)NC(C)C)O3)cc1 (stereo not drawn),inactive
9,CCCc1nc2sc3c(c2c(=O)n1NC(=O)CCCl)CCCC3,29.1 µM (active)
10,COc1ccccc1CNC(=O)C1CCN(C(=O)[C@@H]2Cc3ccccc3CN2)CC1,inactive
11,CCCCN(C(=O)c1ccc(C)o1)c1c(N)n(CCCC)c(=O)[nH]c1=O,inactive
12,CCC(=O)Nc1ccc(C(=O)CSc2nnc(CNc3ccc(Cl)cc3)o2)cc1OC,12.6 µM (active)
13,CCCc1nc(SCC(=O)N2CCCC2)c2c(=O)n(C)c(=O)n(C)c2n1,inactive
14,COc1ccc(CCN2CC(C(=O)NCCN3CCNC3=O)CCC2=O)cc1 (stereo not drawn),inactive
15,Cc1ccc(NC(=O)c2cnc(SCC(=O)NCC3CCCO3)n(C)c2=O)cc1 (stereo not drawn),14.6 µM (active)
16,Cc1nc2c(OCC(=O)C(C)(C)C)cccn2c1N(C)Cc1cccs1,inactive
17,O=C(NC1CCCC1)C1c2ccccc2OCC(=O)N1CC(F)(F)F (stereo not drawn),inactive
18,COc1ccccc1CC(NC(C)=O)C(=O)NC1CCN(C(=O)Nc2ccccc2Cl)CC1 (stereo not drawn),inactive
19,O=C(CC1C(=O)NCCN1CC(c1ccccc1)c1ccccc1)NCC1CCOCC1 (stereo not drawn),inactive
20,Cc1cc2nc(-c3ccco3)c(Cc3cccc(F)c3)n2c(C)c1Br,16.4 µM (active)
21,O=C(NCc1ccccc1)C(=O)NCC(c1ccco1)S(=O)(=O)c1ccc(Cl)cc1 (stereo not drawn),18.4 µM (active)
22,Cn1c(=O)c(CCc2ccccc2)nc2cnc(Nc3ccccc3)nc21,inactive
23,CC(C)(C)c1ccc(C(=O)NCC(=O)OCN2C(=O)c3ccccc3C2=O)cc1,inactive
24,O=C(Nc1ccc(Br)cn1)c1ccc([N+](=O)[O-])cc1Cl,inactive
25,COc1ccc(NC(=O)Nc2cccc3cccnc23)cc1,inactive
26,CC(=O)Nc1ccc(-c2nc3ccccc3o2)cc1,inactive

row,Compound,Potency
1,CCOC(=O)c1sc(NC(=O)C(CC)Sc2nccn2C)nc1C (stereo not drawn),inactive
2,O=C(OCC(=O)N1CCOCC1)c1ccc(N2CCOCC2)c([N+](=O)[O-])c1,inactive
3,CCOc1ccc(NC(=O)c2c(NC(=O)Cc3ccccc3)sc3c2CCCCC3)cc1,20.6 µM (active)
4,O=c1ccn([C@@H]2O[C@H](COP(=O)(O)OP(=O)(O)OP(=O)(O)O)[C@@H](O)[C@H]2O)c(=O)[nH]1,inactive
5,O=C(N[C@@H]1C/C=C\C[C@@H](CC(=O)N(CCO)Cc2ccccc2)C(=O)N[C@H](Cc2ccccc2)COC1=O)OCC1c2ccccc2-c2ccccc21,4.61 µM (active)
6,CCN(C(=O)COC(=O)/C=C/c1nc2ccccc2s1)C1CCS(=O)(=O)C1 (stereo not drawn),inactive
7,O=C(N/N=C/c1ccco1)c1ccc(NC(=O)C2CC2)cc1,inactive
8,CCCc1ccc(OCC(=O)NNC(=S)NC(=O)c2ccco2)cc1,20.6 µM (active)
9,CCCSC1=C(C#N)C(c2ccccc2C)C(C(=O)OC)C(=O)N1 (stereo not drawn),inactive
10,COC(C)(C)[C@]12CC(O)(C(C)C)ON1[C@H]1CCCCC1N2O (stereo partly drawn),inactive
11,CN1CCN(C2=NCCO2)CC1,inactive
12,CCOC(=O)COc1ccc([N+](=O)[O-])cc1,inactive
13,CCOC(=O)N1CCC(NC(=O)c2ccc3nc(N4CCOCC4)sc3c2)CC1,inactive
14,CCOC(=O)N1CCN(C(=O)C(=O)Nc2sc3c(c2C#N)CC(C)(C)OC3)CC1,inactive
15,COc1ccc(OC)c(-n2cc3c(=O)n(C)c(=O)n(C)c3c2)c1,14.6 µM (active)
16,Cc1cccc(NC(=O)N2CCN(C)c3ncccc32)c1C,inactive
17,COc1ccc(F)cc1C(=O)COC(=O)c1n[nH]c(=O)c2ccccc12,inactive
18,CC(C)(C)n1c(=O)[nH]c2c(c1=O)CCC2,inactive
19,COc1ccc(C(=O)NCCn2nc(C)cc2C)cc1OC1CCN(C(C)=O)CC1,inactive
20,C=CCOc1ccc(/C=C/C(=O)OCC(=O)NCC2CCCO2)cc1 (stereo not drawn),inactive
21,O=C(O)c1ccc(/C=C2\SC(=S)N(NC(=O)c3ccc(Br)cc3)C2=O)cc1,inactive
22,CCOc1ccccc1N(CC)C(=O)c1cc2ccc3cccnc3c2[nH]1,5.8 µM (active)
23,CCCCN(C(=O)c1ccc(S(=O)(=O)N2CCOCC2)cc1)C1CCS(=O)(=O)C1 (stereo not drawn),inactive
24,C[C@@H]1NC(=O)[C@@]2(C)[C@@H](c3ccccc3)[C@H]3COc4ccccc4[C@@H]3N2C1=O,inactive
25,COc1ccc(C(=O)NC(=S)Nc2ccc(N3CCCC3)cc2)cc1OC,8.2 µM (active)
